Active and inactive are the calls of the source. Unless noted, no stated cut-off is given here; in the data, active means inhibition above about 25%; inactive means the rest.
How the values were obtained:
[1] = biological target: Nuclear receptor coactivator 1 (Homo sapiens) (UniProt Q15788); assay: NCOA1 GAL4-fusion reporter inhibition – cell-based, luminescence, quadruplicate, confirmation (AID 588820;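 active means mean inhibition above 46.68%, the untreated control wells mean plus 3 SD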;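 further: 0% = DMSO wells and 100% = gossypol 36 µM treated wells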); details: HEK293 GAL4-SRC1 luciferase reporter, at 3.6 µM, hits give high values
[2] = repression of VP16-driven luciferase reporter – cell-based, luminescence, high throughput, counter-screen for SRC1 inhibitor project (AID 588824); details: cell-based VP16 transactivation luciferase luminescence; at 3.6 µM; hits give high values

Chain of Nuclear receptor coactivator 1 (Homo sapiens) (Q15788 whole entry, looked up, the tested form may be a part): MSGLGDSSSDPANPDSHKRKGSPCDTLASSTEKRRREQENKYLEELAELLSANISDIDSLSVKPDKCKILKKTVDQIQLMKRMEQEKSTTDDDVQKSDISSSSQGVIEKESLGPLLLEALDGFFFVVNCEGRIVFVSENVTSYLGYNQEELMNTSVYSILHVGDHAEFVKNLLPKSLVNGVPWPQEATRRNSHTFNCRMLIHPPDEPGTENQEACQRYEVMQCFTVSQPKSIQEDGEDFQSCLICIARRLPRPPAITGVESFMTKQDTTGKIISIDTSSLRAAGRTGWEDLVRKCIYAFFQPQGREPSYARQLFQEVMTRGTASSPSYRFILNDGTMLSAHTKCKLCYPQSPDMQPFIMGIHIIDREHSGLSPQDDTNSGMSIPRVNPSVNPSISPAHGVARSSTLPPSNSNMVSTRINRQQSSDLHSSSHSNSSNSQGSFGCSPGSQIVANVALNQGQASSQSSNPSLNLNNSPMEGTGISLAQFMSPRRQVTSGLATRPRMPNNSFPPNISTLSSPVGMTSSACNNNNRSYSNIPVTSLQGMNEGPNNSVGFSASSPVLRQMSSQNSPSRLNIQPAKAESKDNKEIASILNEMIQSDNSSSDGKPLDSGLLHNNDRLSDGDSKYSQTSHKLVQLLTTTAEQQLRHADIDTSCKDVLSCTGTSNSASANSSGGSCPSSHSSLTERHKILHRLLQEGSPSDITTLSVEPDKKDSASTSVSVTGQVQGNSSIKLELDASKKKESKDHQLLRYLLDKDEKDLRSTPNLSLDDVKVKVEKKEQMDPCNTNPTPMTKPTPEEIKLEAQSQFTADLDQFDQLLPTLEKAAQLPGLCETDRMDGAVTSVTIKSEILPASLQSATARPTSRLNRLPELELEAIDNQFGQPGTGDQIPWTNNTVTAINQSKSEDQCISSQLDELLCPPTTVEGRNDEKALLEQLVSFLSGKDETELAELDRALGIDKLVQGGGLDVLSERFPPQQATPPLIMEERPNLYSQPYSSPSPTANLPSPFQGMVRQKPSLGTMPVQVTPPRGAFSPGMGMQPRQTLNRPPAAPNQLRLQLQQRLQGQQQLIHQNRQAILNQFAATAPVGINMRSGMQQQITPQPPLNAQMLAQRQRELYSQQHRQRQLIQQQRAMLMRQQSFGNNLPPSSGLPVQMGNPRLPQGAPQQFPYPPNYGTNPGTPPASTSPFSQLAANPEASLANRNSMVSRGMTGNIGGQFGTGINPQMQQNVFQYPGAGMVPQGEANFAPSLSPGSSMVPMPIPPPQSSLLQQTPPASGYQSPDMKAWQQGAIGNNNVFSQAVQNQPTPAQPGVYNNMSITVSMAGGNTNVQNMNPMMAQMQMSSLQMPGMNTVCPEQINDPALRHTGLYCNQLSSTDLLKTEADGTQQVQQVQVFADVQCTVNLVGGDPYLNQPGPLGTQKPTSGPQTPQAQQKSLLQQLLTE

For `COc1ccc(CC(=O)Nc2ccc3c(c2)CCC3)cc1OC`, the inhibition [1] was 10.1% (inactive) and the inhibition [2] was 2.91% (inactive).
In the case of `CC(Oc1ccc(F)cc1)C(=O)Nc1cc(S(=O)(=O)N2CCCCC2)ccc1N1CCOCC1` (stereo unspecified), the inhibition [1] is reported as -3.38% (inactive) and the inhibition [2] is reported as 6% (inactive).
With `CN(CC(=O)Nc1c(Cl)cccc1Cl)C(=O)CNC(=O)c1ccc2ccccc2c1` the inhibition [1] was -23.2% (inactive) and the inhibition [2] was -11.1% (inactive).
With `c1ccc(-n2cnc3cc(NCc4cccs4)ccc32)cc1` the inhibition [1] was -69.4% (inactive) and the inhibition [2] was -44.1% (inactive).
In the case of `C=CCc1cccc(/C=N/NC(=O)C(C)Nc2ccc(C)cc2)c1O` (stereo unspecified), the inhibition [1] is reported as 6.49% (inactive) and the inhibition [2] is reported as 8.01% (inactive).
With `COc1cccc2c1OC1(C)CC2NC(=O)N1c1cccc(C(=O)Nc2ccc3c(c2)OCCO3)c1` (stereo unspecified) the inhibition [1] was -28.6% (inactive) and the inhibition [2] was -19.2% (inactive).
With `COc1ccc(CN2CCN(C(=O)c3cc(-c4cccnc4)nc4ccc(Cl)cc34)CC2)c(OC)c1OC` the inhibition [1] was -29.8% (inactive) and the inhibition [2] was -6.25% (inactive).
For `COc1ccc2cc3cc(C(=O)NCCc4ccc(OC)c(OC)c4)oc3nc2c1`, the inhibition [1] was -32.9% (inactive) and the inhibition [2] was 42.2% (active).
In the case of `C[n+]1c2n(c3ccccc31)N=C(c1ccc(Cl)cc1)CS2`, the inhibition [1] is reported as -20.3% (inactive) and the inhibition [2] is reported as 19.1% (inactive).
For `Cc1cc2c(NCc3ccccc3)ncnc2s1`, the inhibition [1] was 5% (inactive) and the inhibition [2] was 18.8% (inactive).
In the case of `COc1ccc(-c2ocnc2C(=O)NCc2nn(-c3ccccc3)nc2C)cc1`, the inhibition [1] is reported as -0.81% (inactive) and the inhibition [2] is reported as 15% (inactive).
With `COc1ccc(NC(=O)CCn2c(=S)[nH]c3ccccc3c2=O)cc1` the inhibition [1] was 2.22% (inactive) and the inhibition [2] was 0.97% (inactive).
In the case of `Cc1cc2nc(C3CCCCC3)c(Cc3cccc(F)c3)n2c(C)c1Br`, the inhibition [1] is reported as 4.23% (inactive) and the inhibition [2] is reported as 11.8% (inactive).
For `CCOC(=O)c1c(NC(=O)C(C)N2CCN(C(=O)c3ccco3)CC2)sc2c1CCCC2` (stereo unspecified), the inhibition [1] was 16.6% (inactive) and the inhibition [2] was 12% (inactive).
With `CN(C)C(=O)c1cccc(-c2cnc3cccnn23)c1` the inhibition [1] was -7.49% (inactive) and the inhibition [2] was 7.53% (inactive).
For `CC(=O)Nc1sc2c(c1-c1nc3ccccc3s1)CCN(C(C)C)C2`, the inhibition [1] was -147% (inactive) and the inhibition [2] was 59.3% (active).
In the case of `CN(Cc1ccc(F)cc1)C(=O)c1cccc(S(=O)(=O)N2CCN(c3ccccc3)CC2)c1`, the inhibition [1] is reported as -0.46% (inactive) and the inhibition [2] is reported as 15% (inactive).
In the case of `CCn1c(=O)n(CC)c2cc(N3CCCC3)c(NC(=O)c3ccccc3OC)cc21`, the inhibition [1] is reported as -13.7% (inactive) and the inhibition [2] is reported as -7.42% (inactive).
With `Cc1cc2c(OCC(O)CNCc3ccco3)cccc2[nH]1` (stereo unspecified) the inhibition [1] was -14.2% (inactive) and the inhibition [2] was -11.1% (inactive).
For `C=C(C)c1cccc(C(C)(C)NC(=O)N(Cc2ccccc2)Cc2ccco2)c1`, the inhibition [1] was -2.08% (inactive) and the inhibition [2] was -0.46% (inactive).
With `CC1CCN(C(=O)Cn2c3ccc(F)cc3c3nc4n(c(=O)c32)CCCS4)CC1` the inhibition [1] was 4.67% (inactive) and the inhibition [2] was 3.44% (inactive).
With `CCOc1cccc(/C=N/NC(=O)c2cccnc2)c1O` the inhibition [1] was 17.4% (inactive) and the inhibition [2] was 9.63% (inactive).
For `COc1ccc(OC)c(C2=NS(=O)(=O)N(C)C(C(=O)Nc3ccc(F)cc3F)=C2)c1`, the inhibition [1] was -0.3% (inactive) and the inhibition [2] was 4.07% (inactive).
For `COc1ccccc1NS(=O)(=O)c1cc(NC(=O)C(C)(C)C)ccc1N1CCOCC1`, the inhibition [1] was -45.2% (inactive) and the inhibition [2] was -32.5% (inactive).
With `CC1(c2ccccc2)NC(=O)N(CC(=O)Nc2cc3c(cc2Br)OCCO3)C1=O` (stereo unspecified) the inhibition [1] was -11.8% (inactive) and the inhibition [2] was -6.44% (inactive).
For `O=C(Nc1nc(-c2ccccn2)cs1)c1cccc(S(=O)(=O)N2CCOCC2)c1`, the inhibition [1] was 25% (inactive) and the inhibition [2] was 20% (inactive).
In the case of `CC(C)Oc1ccccc1NC(=O)CSc1nc2ccccc2c(=O)n1C`, the inhibition [1] is reported as -5.84% (inactive) and the inhibition [2] is reported as 13.4% (inactive).
For `O=C(Nc1ccncc1)c1ccccc1[N+](=O)[O-]`, the inhibition [1] was 33.6% (inactive) and the inhibition [2] was 19% (inactive).
For `N#CC1(NC(=O)CSc2nnc(-c3ccccc3F)o2)CCCCC1`, the inhibition [1] was -24.1% (inactive) and the inhibition [2] was -10.4% (inactive).
With `Cc1ccc(C(C(=O)NCc2ccccc2)N(Cc2cccs2)C(=O)c2ccc3c(c2)OCCO3)cc1` (stereo unspecified) the inhibition [1] was -21.8% (inactive) and the inhibition [2] was -1.97% (inactive).
For `Cc1cccc(C)c1NC(=S)N(CCN(C)C)Cc1cccs1`, the inhibition [1] was -19.4% (inactive) and the inhibition [2] was -2.41% (inactive).
For `Cc1nc(N)c(C#N)c(-c2cccnc2)c1C`, the inhibition [1] was 46.4% (inactive) and the inhibition [2] was 26.5% (active).
With `CC(C)n1c(SCC(=O)Nc2nc3c(s2)CCCC3)nc2c1c(=O)n(C)c(=O)n2C` the inhibition [1] was 29.2% (inactive) and the inhibition [2] was 23.6% (inactive).
